M1 PAM: human CHRM1 positive allosteric modulation; CHO-K1 hM1, Fluo-8 calcium fluorescence, ACh EC20; 0% = ACh EC20, 100% = maximal ACh; activation, % at 3 µM; AID 588819; actives 0.088% (n = 360,000); P11229; in the data active = activation above about 19%, passing the limit was not always enough
Target sequence (P11229 whole entry, looked up): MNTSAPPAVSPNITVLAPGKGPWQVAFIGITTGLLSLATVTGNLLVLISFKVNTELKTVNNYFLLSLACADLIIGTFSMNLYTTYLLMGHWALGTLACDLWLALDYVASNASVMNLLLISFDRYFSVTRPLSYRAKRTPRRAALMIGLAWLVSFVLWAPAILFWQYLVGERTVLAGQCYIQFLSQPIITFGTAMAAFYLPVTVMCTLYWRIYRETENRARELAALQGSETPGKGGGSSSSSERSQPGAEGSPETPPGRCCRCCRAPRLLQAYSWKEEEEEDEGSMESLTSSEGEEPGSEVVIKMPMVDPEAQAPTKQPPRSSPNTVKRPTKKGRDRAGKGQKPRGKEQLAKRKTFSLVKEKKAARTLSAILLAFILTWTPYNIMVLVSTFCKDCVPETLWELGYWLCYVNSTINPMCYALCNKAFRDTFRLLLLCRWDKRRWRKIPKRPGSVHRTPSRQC
CHO-K1 Ca antag: nonselective inhibitor or artifact in parental CHO-K1 cells. ATP-induced calcium, Fluo-8 fluorescence. inhibition, % at 3 µM. actives 0.6% (n = 360,000). AID 602250;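 active = inhibition above a per-plate cutoff, the plate's mean sample inhibition plus 3 SD, cut at about 24% in these data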;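 note: 0% = DMSO plus EC80 ATP and 100% = DMSO alone without ATP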
CHO-K1 Ca PAM: nonselective activator or artifact in parental CHO-K1 calcium assay. actives 0.02% (n = 360,000). ATP EC20, Fluo-8 calcium fluorescence; 0% at ATP EC20, 100% at ATP max. activation, % at 3 µM. AID 602247;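 active = activation above the run cutoff, the mean activation of all test compounds plus 3 SD, cut at about 40% in these data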;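 note: peak over basal fluorescence ratio in a 140 s read after ATP addition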
CHRM1 antagonist: human CHRM1 antagonism. P11229. CHO-K1 hM1, Fluo-8 calcium fluorescence, ACh EC80 antagonist. inhibition, % at 3 µM. actives 1.3% (n = 360,000). AID 588852;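 active = percent inhibition above its own plate's cutoff, namely the mean of that plate's compound wells plus 3 SD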;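 note: peak over basal fluorescence ratio during 140 s after agonist addition; 0% = ACh EC80 plus DMSO and 100% = DMSO alone without agonist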
M1 ag: activates human CHRM1 receptor. AID 588814. CHO-K1 hM1, Fluo-8 calcium fluorescence, agonist mode; 0% DMSO, 100% acetylcholine EC100. activation, % at 3 µM. actives 0.33% (n = 360,000);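 active = activation above the run's mean compound activation plus 3 SD, cut at about 16% in these data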;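 note: peak over basal fluorescence ratio within a 140 s kinetic read after compound addition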
M1 ag parental: M1 agonist counterscreen hit in parental CHO-K1 cells. Fluo-8 calcium fluorescence; scaled to maximal ATP response, vehicle zero. activation, % at 3 µM. actives 0.48% (n = 360,000). AID 602248; in the data active = activation above about 15%;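 note: untransfected CHO-K1 host cells lacking M1 receptor as counterscreen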
* hit, by the source's call. Most compounds without a hit are left out; they make up all but 2.3% or so of the library.

SMILES | M1 PAM | CHO-K1 Ca antag | CHO-K1 Ca PAM | CHRM1 antagonist | M1 ag | M1 ag parental
CN(C)CC/C=C1/c2cc(F)ccc2CSc2ccc(F)cc21 | -21 | -11 | 22 | 100* | -8 | 1
CC(C)CC1=NN2C(=N)/C(=C\c3coc4ccccc4c3=O)C(=O)N=C2S1 | -31 | 45* | -14 | 45* | 125* | 100*
CCN(CC)CCSc1nc(O)c(-c2ccccc2)c(=O)n1-c1ccccc1 | 6 | -15 | 14 | -13 | -6 | 0
O=C(COC(=O)C1CC2C=CC1C2)Nc1cccc(S(=O)(=O)N2CCCCCC2)c1 (centres undefined) | -12 | 19 | -5 | 17 | -2 | 16*
CC1CCC(C(C)C)C(OC(=O)COC(=O)c2ccc(N)cc2)C1 (centres undefined) | 7 | -7 | 23 | -5 | -8 | 1
O=C(c1ccccc1)N1CCN=C1c1ccccc1 | 2 | -10 | 23 | 6 | -4 | 0
CN(C)c1ccc(CNc2ncnc3sccc23)cc1 | -6 | 25* | -16 | 11 | -8 | 10
CC(C)N1CCN(c2ccncc2S(=O)(=O)N2CCN(C)CC2)CC1 | -26 | -6 | 13 | 47* | -8 | 0
OCC1(Cc2ccc(Cl)cc2)CCN(Cc2ccccc2F)CC1 | -11 | 0 | -1 | 9 | -8 | 2
CCCC[C@@H]1CCCO[C@@](C(=O)NCc2ccccn2)(C(F)(F)F)C1 | 17 | 1 | -17 | -4 | -4 | -1
COc1ccc(C(C(=O)NC2CCCC2)N(C(=O)c2ccoc2C)c2ccccc2)cc1 (centres undefined) | -2 | -7 | 1 | -10 | -8 | 2
NC(=O)c1c(/N=C/c2cccs2)sc2c1CCCC2 | 11 | -3 | 1 | -8 | -2 | 0
Cc1cc(-c2cn3ccccc3n2)c(C)n1-c1ccccc1 | -19 | -6 | -14 | 34* | -6 | 0
Cc1cccc(OCC(=O)Nc2ccc3c(c2)nc(CCN2CCCCC2)n3C)c1 | -9 | 1 | -3 | 11 | -6 | 1
CCN1/C(=C/C=C/c2sc3ccccc3[n+]2CC)Sc2ccccc21 | -12 | 20 | 1 | 16 | 1 | 5
Cc1noc(C)c1NC(=O)N(C)C[C@H]1OCCCC[C@@H](C)Oc2ccc(NC(=O)Nc3ccc(F)cc3)cc2C(=O)N([C@@H](C)CO)C[C@H]1C | 6 | 3 | 7 | -10 | -5 | 0
CN(C)S(=O)(=O)c1cccc(NC(=O)c2cccc(S(=O)(=O)N3CCCCCC3)c2)c1 | -21 | 6 | -20 | 33* | -4 | 8
COc1ccc(C(C(=O)NCc2ccccc2)N(Cc2ccco2)C(=O)c2snc(C(N)=O)c2N)cc1OC (centres undefined) | -9 | 14 | 3 | 16 | 0 | 8
CC1=C(C(=O)NCc2ccccn2)C2(CCC(C)CC2)OC1=O (centres undefined) | 1 | 4 | 25 | -2 | -3 | 1
CCOC(=O)N1CCN(c2c(-c3ccc(C)cc3)c(=O)c2=O)CC1 | 13 | 14 | 4 | -24 | 1 | 0
COc1ccc(-c2oc(NC(=O)CCl)c(C#N)c2-c2ccc(OC)cc2)cc1 | 12 | -13 | 0 | 46* | 7 | 0
O=C1C(=C2CCCCC2)SC(=S)N1Cc1ccco1 | -20 | -2 | 4 | 29* | -6 | 0
O=C(O)CC(C(=O)O)C(=Cc1ccccc1)c1ccccc1 (centres undefined) | -1 | -5 | -10 | -2 | 0 | 0
COc1ccc(S(=O)(=O)N(CC(=O)NCC2CCCO2)c2ccc(F)cc2)cc1OC (centres undefined) | 0 | 26* | -6 | 16 | -1 | 1
CSc1ccccc1NC(=O)Cn1c([N+](=O)[O-])cnc1C | 10 | -13 | 11 | -8 | -3 | 1

Bioassay records deposited in PubChem BioAssay by The Scripps Research Institute Molecular Screening Center.
